Measurements taken from PubChem BioAssay (EPA / NIEHS).
Where “and” joins values, the source holds several entries; their conditions need not be identical. Equal values may be shown once. Inconclusive results are not listed. The source holds several records for some structures; these can differ, active in one and inactive in another. Calls of active or inactive are those of the source. How the source made its calls: active means hit-call score of the fitted dose curve at least 0.9, where 1 is the maximum; inconclusive means response in the unintended direction; inactive means score below 0.9.

How the values were obtained:
[1] = target: Cellular tumor antigen p53 (Homo sapiens) (UniProt P04637); test: TOX21_p53_BLA_p2_ratio: Tox21 HCT-116 p53 Agonism Beta-lactamase Assay, Ratio, Phase 2 (AID 2283592)
Chain of Cellular tumor antigen p53 (Homo sapiens) (P04637 whole entry, looked up): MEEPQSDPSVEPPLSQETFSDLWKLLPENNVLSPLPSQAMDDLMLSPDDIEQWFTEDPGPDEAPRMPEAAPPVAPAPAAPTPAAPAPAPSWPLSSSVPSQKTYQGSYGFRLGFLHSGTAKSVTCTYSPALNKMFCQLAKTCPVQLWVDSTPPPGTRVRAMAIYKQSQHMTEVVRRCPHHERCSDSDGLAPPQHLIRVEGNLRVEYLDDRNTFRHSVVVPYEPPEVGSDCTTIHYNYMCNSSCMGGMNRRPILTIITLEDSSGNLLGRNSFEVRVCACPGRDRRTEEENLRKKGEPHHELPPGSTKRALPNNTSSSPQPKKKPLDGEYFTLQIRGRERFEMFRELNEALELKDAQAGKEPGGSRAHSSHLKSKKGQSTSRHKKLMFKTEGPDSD
Outline: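 Readout: blue/green (460/530 nm) FRET emission ratio after 2 h CCF4-AM loading at room temperature, excitation 405 nm. HCT116 p53 bla cells, 16 h compound exposure at 37C, 5% CO2; agonist direction fitted against DMSO baseline.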

[2] = TOX21_p53_BLA_p3_viability: Viability Assessment in the Tox21 HCT-116 p53 Agonism Beta-lactamase Assay, Phase 3 (AID 2283593);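 further: cells exposed to compound for 16 h before reading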
Outline: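 Cellular ATP was quantified by CellTiter-Glo luminescence, read after 30 min at room temperature. Beforehand, HCT116 cells (4000/well) received compound 5 h post-seeding, 217-fold diluted from DMSO, then incubated 16 h at 37C.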

[3] = target: Cellular tumor antigen p53 (Homo sapiens) (UniProt P04637); test: TOX21_p53_BLA_p3_ratio: Tox21 HCT-116 p53 Agonism Beta-lactamase Assay, Ratio, Phase 3 (AID 2283596)
Outline: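 Cells were seeded at 4000/well, rested 5 h at 37C, then dosed with DMSO compound solutions (217-fold dilution) for 16 h. CCF4-AM substrate was loaded for 2 h at room temperature, and the 460/530 nm emission ratio was fitted for gain of signal versus DMSO.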

[4] = TOX21_p53_BLA_p4_viability: Viability Assessment in the Tox21 HCT-116 p53 Agonism Beta-lactamase Assay, Phase 4 (AID 2283597);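 further: hits lower the luminescence signal meaning cytotoxicity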
Outline: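 ATP content by CellTiter-Glo luminescence, 30 min RT, read after the beta-lactamase ratio step. Cells: HCT116, 4000/well, compound added after 5 h, exposure 16 h at 37C. Signal loss = reduced viability.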

[5] = target: Cellular tumor antigen p53 (Homo sapiens) (UniProt P04637); test: TOX21_p53_BLA_p5_ratio: Tox21 HCT-116 p53 Agonism Beta-lactamase Assay, Ratio, Phase 5 (AID 2283599)
Outline: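 Beta-lactamase reporter ratio (blue 460 nm over green 530 nm, 405 nm excitation) after 2 h CCF4-AM loading, in HCT-116 cells exposed 16 h at 37 C to compounds pinned at 217-fold dilution. Increases relative to DMSO baseline scored.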

[6] = TOX21_p53_BLA_p5_viability: Viability Assessment in the Tox21 HCT-116 p53 Agonism Beta-lactamase Assay, Phase 5 (AID 2283600)
Outline: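 ATP luminescence (CellTiter-Glo, 30 min, RT) served as the viability read-out, with loss of signal indicating cytotoxicity. Compounds in DMSO were pinned at a 217-fold dilution onto 4000 cells/well and incubated 16 h, 37C.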

[7] = target: Cellular tumor antigen p53 (Homo sapiens) (UniProt P04637); test: TOX21_p53_BLA_p4_ratio: Tox21 HCT-116 p53 Agonism Beta-lactamase Assay, Ratio, Phase 4 (AID 2283601)
Outline: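 Signal is the blue/green (460nm/530nm) ratio of cleaved versus uncleaved CCF4-AM substrate, read after 2 h substrate loading. Cells were HCT116 carrying the p53-responsive beta-lactamase reporter, dosed 16 h at 37C, 5% CO2; CellTiter-Glo measured in parallel.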

[8] = Tanguay_ZF_120hpf_MORT_legacy: (Legacy) Oregon State University Tanguay Lab 120 Hour Post-fertilization zebrafish Assay for Mortality (AID 2283633);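 on AC50: fitted as increase in binary mortality versus DMSO negative control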
Outline: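 Brightfield scoring of embryo death (binary) at 24 and 120 hpf; static exposure 6–120 hpf, 28C, sealed and foil-covered. Pronase-dechorionated 5D wild-type larvae, single embryo per well. DMSO 0.64% v/v; trimethyltin chloride 5uM positive control.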

[9] = Tanguay_ZF_120hpf_YSE_legacy: (Legacy) Oregon State University Tanguay Lab 120 Hour Post-fertilization zebrafish Assay for Yolk Sac Edema (AID 2283634);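 on AC50: actives raise the incidence of yolk sac edema above the DMSO baseline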
Outline: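 Binary brightfield scoring of yolk sac edema at 120 hpf; DMSO baseline, gain-of-signal fitting. Dechorionated 5D larvae, one per well, static exposure 6–120 hpf, 28C, 0.64% DMSO. Dead embryos not scored.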

[10] = Tanguay_ZF_120hpf_AXIS_legacy: (Legacy) Oregon State University Tanguay Lab 120 Hour Post-fertilization zebrafish Assay for Body Axis Malformation (AID 2283635);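 on AC50: potency for an increased fraction of larvae scored with body axis malformation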
Outline: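 Embryos: 5D wild-type, pronase-dechorionated 4 hpf; static exposure 6–120 hpf, 28C, sealed, dark, 1 embryo/well, 0.64% DMSO. 120 hpf axis malformation scored present/absent; dead embryos excluded. Analysed as gain of signal vs DMSO.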

Measured: AC50

COc1cccc(-c2ccc(/C=C\CN3CCCCCC3)cc2Cl)c1
active: [1] 70.5 µM | [4] 52.5 µM | [7] 73.8 µM | [8] 32.4 µM
not listed: [10]
inactive: all other assays above

CC(C)(O)c1coc(S(=O)(=O)NC(=O)Nc2c3c(cc4c2CCC4)CCC3)c1
not listed: [10]
inactive: all other assays above

CCCC(=O)OCC
inactive: [1] | [2] | [3] | [8] | [9]

Nc1nc2ncc(CNc3ccc(C(=O)N[C@@H](CCC(=O)O)C(=O)O)cc3)nc2c(=O)[nH]1
not listed: [6] | [10]
inactive: all other assays above

CCCN(C1CCN(C(=O)C2CCNCC2)CC1)[C@@H]1CCc2ccc(OC)cc2C1
not listed: [4] | [5] | [10]
inactive: all other assays above

CC(C)CC(C)(O)C#CC(C)(O)CC(C)C (stereo not drawn)
not listed: [5] | [10]
inactive: all other assays above

Cn1cnc([N+](=O)[O-])c1Sc1ncnc2nc[nH]c12
active: [1] 18.9 µM and 31.3 µM | [2] 4.91 µM | [3] 30 µM and 33.1 µM | [4] 1.62 µM | [5] 29.8 µM and 34.8 µM | [7] 22.2 µM and 34.3 µM
inactive: [2] | [4] | [6] | [8] | [9] | [10]

Oc1ccc2c(c1)-c1ccccc1C2
active: [7] 79.7 µM | [9] 37.6 µM | [10] 35.5 µM
inactive: all other assays above

CC(=O)OCCC(C)C
not listed: [6] | [10]
inactive: all other assays above

CCCCCCCCCCCCc1ccccc1
not listed: [4] | [6] | [10]
inactive: all other assays above

CC[C@H]1CC[C@H](NCc2cc3c(cc2OC)[C@H]2C[C@H]2C(=O)N3C)[C@H](c2ccccc2)N1
active: [3] 13.3 µM
not listed: [4] | [5] | [6]
inactive: all other assays above

O=C(OC[C@H]1O[C@@H](OC(=O)c2cc(O)c(O)c(OC(=O)c3cc(O)c(O)c(O)c3)c2)[C@H](OC(=O)c2cc(O)c(O)c(OC(=O)c3cc(O)c(O)c(O)c3)c2)[C@@H](OC(=O)c2cc(O)c(O)c(OC(=O)c3cc(O)c(O)c(O)c3)c2)[C@@H]1OC(=O)c1cc(O)c(O)c(OC(=O)c2cc(O)c(O)c(O)c2)c1)c1cc(O)c(O)c(OC(=O)c2cc(O)c(O)c(O)c2)c1
active: [1] 12.9 µM and 6.14 µM | [2] 6.6 µM | [3] 11.2 µM and 5.34 µM | [4] 14.1 µM and 3.93 µM | [5] 17 µM and 10.6 µM | [6] 6.49 µM | [7] 7.98 µM and 3.2 µM
inactive: [2] | [6] | [8] | [9] | [10]

O=C1CCC(N2C(=O)c3ccccc3C2=O)C(=O)N1 (stereo not drawn)
not listed: [5] | [10]
inactive: all other assays above

CC(C)CCCCCCCOC(=O)CCCCC(=O)OCCCCCCCC(C)C
not listed: [4] | [5] | [6]
inactive: all other assays above

CN(C)c1ccc(N=NS(=O)(=O)O)cc1
not listed: [10]
inactive: all other assays above

CCOC(=O)COc1ccc2c(c1)CC(NCC(O)c1cccc(Cl)c1)CC2 (stereo not drawn)
active: [1] 70.3 µM | [4] 80 µM | [7] 71.7 µM | [8] 15.6 µM
not listed: [10]
inactive: all other assays above

CCC(C)(C)C(=O)O[C@H]1C[C@@H](C)C=C2C=C[C@H](C)[C@H](CC[C@@H]3C[C@@H](O)CC(=O)O3)[C@H]21
active: [2] 75.7 µM | [4] 46.1 µM | [8] 1.45 µM | [9] 0.649 µM
not listed: [10]
inactive: all other assays above

COc1ccc(-n2nc(C(F)F)cc2-c2ccc(S(C)=O)cc2)cc1 (stereo not drawn)
active: [9] 24.8 µM | [10] 47 µM
not listed: [6] | [7]
inactive: all other assays above

CC(C)=CCC/C(C)=C\CO
not listed: [5] | [6] | [10]
inactive: all other assays above

CCOC(=O)c1ccc(C2CCC(NC[C@H](O)COc3ccc(O)c(NS(C)(=O)=O)c3)CC2)cc1 (stereo partly drawn)
active: [1] 80.4 µM | [4] 60.2 µM | [7] 84 µM
not listed: [10]
inactive: all other assays above

CCCCCCCCO
not listed: [4] | [5] | [10]
inactive: all other assays above

O=C(CCCCCCCCc1cccnc1)N1CCC(C=C(c2ccccc2)c2ccccc2)CC1
active: [2] 28.2 µM | [3] 43.2 µM | [6] 13.9 µM
inactive: all other assays above

Cc1ccc(S(=O)(=O)O)cc1C
not listed: [6] | [10]
inactive: all other assays above

Cc1ccc(C)c(O)c1
not listed: [4] | [10]
inactive: all other assays above

CC(C)=CCC/C(C)=C/CO
active: [10] 23.6 µM
inactive: all other assays above

CCOc1cccc(-n2cc(C(=O)N3CCN(c4cc(C(=O)O)c5ccccc5c4)CC3)nc2-c2ccc(C)cc2)c1
active: [1] 18 µM | [2] 28.6 µM | [3] 41.7 µM | [4] 13.3 µM | [5] 58.1 µM | [6] 36.4 µM | [7] 24.1 µM
inactive: [8] | [9] | [10]

O=C(O)c1cccc(N(Cc2cccnc2)c2ccc(OC(F)F)c(OC(F)F)c2)c1
not listed: [6]
inactive: all other assays above

CC[C@H](C)C(=O)O[C@H]1C[C@@H](C)C=C2C=C[C@H](C)[C@H](CC[C@@H]3C[C@@H](O)CC(=O)O3)[C@H]21
active: [1] 84.3 µM | [2] 82.5 µM and 35.6 µM | [4] 79.2 µM and 27.4 µM | [5] 97.1 µM and 37.7 µM | [6] 91.2 µM and 33.6 µM | [7] 97.1 µM | [8] 1.33 µM
inactive: [1] | [2] | [3] | [4] | [5] | [6] | [7] | [9]

CCN(C(=O)c1cc(C)cc(OC[C@H](C)Nc2ccncc2)c1)C(C)C
inactive: all assays above

CC(C)c1cccc(C(C)C)c1N1C(=O)c2ccc(O)cc2C1=O
inactive: [3] | [9] | [10]
active: [2] 74.9 µM | [4] 68.4 µM | [5] 2.05 µM | [6] 79 µM | [7] 69.5 µM | [8] 26.9 µM

CCc1cc(SCc2sc(-c3ccc(C(F)(F)F)cc3)nc2CN2CCN(c3ccc(OC)cc3)CC2)ccc1OCC(=O)O
active: [2] 17.2 µM | [3] 59.9 µM | [4] 4.42 µM | [5] 67 µM | [6] 9.98 µM | [7] 9.5 µM | [10] 26 µM
inactive: [8] | [9]

CCNc1ccccc1
not listed: [2] | [6]
inactive: all other assays above

CC1=CC(=O)CC(C)(C)C1
not listed: [1] | [9] | [10]
inactive: all other assays above

Fc1ccccc1[C@@H](F)COC1CCC(Nc2ncnc3[nH]ncc23)CC1 (stereo partly drawn)
active: [9] 23.9 µM
not listed: [1]
inactive: all other assays above

O=C1OC(=O)C2C3C=CC(C3)C12 (stereo not drawn)
not listed: [1] | [10]
inactive: all other assays above

O=C1CCCCCN1
not listed: [1] | [10]
inactive: all other assays above

CCOC(=O)CC(CC(=O)OCC)(OC(C)=O)C(=O)OCC
inactive: [1] | [2] | [6] | [8] | [9]

COCCOCCOCCOC
inactive: [1] | [4] | [5] | [6] | [8] | [9]

Cc1ccc(N)cc1O
not listed: [1] | [9] | [10]
inactive: all other assays above

Cn1c(=O)c2c(ncn2C)n(C)c1=O
not listed: [1]
inactive: all other assays above

O=C(O)c1cc(N=Nc2ccc(S(=O)(=O)Nc3ccccn3)cc2)ccc1O
not listed: [1] | [10]
inactive: all other assays above
